From PubChem BioAssay (NCI) come the findings set out here.

Test systems include NCI-H23 lung; NCI-H226 lung; NCI-H322M lung; HOP-62 NSCLC; NCI-H460 lung; HOP-92 NSCLC; NCI-H522 lung; A549/ATCC NSCLC; 786-0 renal; COLO 205 colon; DU-145 prostate; K-562 leukemia; MALME-3M melanoma; MDA-MB-231 breast; RXF 393 renal; SF-268 CNS; SF-295 CNS; SF-539 CNS; UACC-257 melanoma; M14 melanoma.
What all share (assay): NCI-60 one-dose screen, 48 h (100 = growth as untreated, 0 = no growth, -100 = all killed)
Details in all cases: 10 µM unless noted

Several values for one entry are separate records, joined by “and”; a condition that tells them apart may be missing. Equal entries are not always repeated. Compounds without any hit were thinned out: in the full panel of roughly 83,000, 20% have a hit.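 Activity criterion: percent growth below 10, measured after cells in 96-well plates were exposed to a single compound concentration for 48 hours.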 Activity calls are given as the source filed them.

As to `Nc1n[nH]c(=S)n1-c1ccc(Cl)cc1`, the growth in the assay with NCI-H23 lung is 95.9% (inactive); in the assay with NCI-H226 lung, 93.9% (inactive); in the assay on NCI-H322M lung, 98.7% (inactive); with HOP-62 NSCLC, 94.5% (inactive); in the assay with NCI-H460 lung, 99.6% (inactive); in the assay on HOP-92 NSCLC it was 85.9% (inactive). In addition, the growth in the assay on NCI-H522 lung is 97.2% (inactive); with A549/ATCC NSCLC, 100% (inactive); in the assay on 786-0 renal, 93.7% (inactive); in the assay with COLO 205 colon it was 117% (inactive); in the assay on DU-145 prostate it was 108% (inactive); with K-562 leukemia it was 102% (inactive). In addition, the growth in the assay with MALME-3M melanoma is 102% (inactive); in the assay on MDA-MB-231 breast, 112% (inactive); in the assay with RXF 393 renal, 96.7% (inactive); in the assay on SF-268 CNS, 100% (inactive); in the assay with SF-295 CNS it was 148% (inactive); in the assay with SF-539 CNS, 93% (inactive). Also, the figures for the growth in the assay with UACC-257 melanoma and in the assay with M14 melanoma were 93.5% (inactive) and 101% (inactive), respectively.

Turning to `COc1cc2c(Nc3ccc(Cl)c(Cl)c3F)ncnc2cc1OCC1C[C@@H]2CN(C)C[C@@H]2C1` (stereo not given in full), the growth is -82.2% (active) and 40% (inactive) in the assay with NCI-H23 lung; -65.1% (active) and 46% (inactive) in the assay with NCI-H226 lung; -96.4% (active) and 21.5% (inactive) in the assay with NCI-H322M lung; -87.2% (active) and 16.6% (inactive) in the assay with HOP-62 NSCLC; -79.4% (active) and 21.6% (inactive) in the assay with NCI-H460 lung; -84.5% (active) and 16.3% (inactive) with HOP-92 NSCLC. The growth with NCI-H522 lung is -80.7% (active) and -36.8% (active); in the assay with A549/ATCC NSCLC it was -92.8% (active) and 15.8% (inactive); in the assay with 786-0 renal, -91.9% (active) and -22.5% (active); with COLO 205 colon, -84.6% (active) and -25.1% (active); in the assay on DU-145 prostate, -83.6% (active) and 25.4% (inactive); in the assay with K-562 leukemia, -39.5% (active) and -0.692% (active). Also, the growth in the assay with MALME-3M melanoma is -93.5% (active) and -34.7% (active); with MDA-MB-231 breast it was -87.5% (active) and -9.5% (active); in the assay on RXF 393 renal, -95.2% (active) and -65.2% (active); with SF-268 CNS, -70.2% (active) and 24% (inactive); with SF-295 CNS, -93.6% (active) and -55.7% (active); in the assay with SF-539 CNS it was -93.9% (active) and 17.5% (inactive). Moreover, the growth with UACC-257 melanoma was -87.8% (active) and -64% (active); in the assay on M14 melanoma, -71.1% (active) and -62.8% (active).

Take `CC1(C)[C@@H](OC(=O)CCC(=O)O)CC[C@]2(C)[C@H]3C(=O)C=C4[C@@H]5C[C@@](C)(C(=O)O)CC[C@]5(C)CC[C@@]4(C)[C@]3(C)CC[C@@H]12`: the growth in the assay on NCI-H23 lung is 105% (inactive) and -34.8% (active); with NCI-H226 lung it was 104% (inactive) and -75.4% (active); in the assay with NCI-H322M lung it was 107% (inactive) and -54.4% (active); in the assay with HOP-62 NSCLC, 103% (inactive) and -54.9% (active); with NCI-H460 lung it was 103% (inactive) and -35.3% (active); in the assay on HOP-92 NSCLC, 121% (inactive) and -74.4% (active). For the same molecule, the growth with NCI-H522 lung is 86.5% (inactive) and -40.5% (active); in the assay on A549/ATCC NSCLC it was 107% (inactive) and -28.4% (active); with 786-0 renal it was 98.4% (inactive) and -66.9% (active); in the assay on COLO 205 colon, 113% (inactive) and -3.87% (active); with DU-145 prostate it was 101% (inactive) and -1.77% (active); in the assay on K-562 leukemia, 92.3% (inactive) and 5.05% (active). Further, the growth with MALME-3M melanoma is 108% (inactive) and -65.4% (active); in the assay on MDA-MB-231 breast it was 110% (inactive) and -5.44% (active); in the assay with RXF 393 renal, 125% (inactive) and -88.8% (active); in the assay on SF-268 CNS, 96.1% (inactive) and -27% (active); in the assay on SF-295 CNS, 106% (inactive) and -51.1% (active); with SF-539 CNS, 99.9% (inactive) and -73% (active). In addition, the growth with UACC-257 melanoma was 99.2% (inactive) and -46.5% (active); in the assay on M14 melanoma, 103% (inactive) and -12.8% (active).

On to `COc1ccc2c(=O)cc(-c3ccccc3)[nH]c2c1`, for which the growth with NCI-H23 lung is 34.4% (inactive) and 16.5% (inactive); in the assay on NCI-H226 lung, 57.3% (inactive) and 23.8% (inactive); with NCI-H322M lung it was 66.1% (inactive) and 56.9% (inactive); in the assay on HOP-62 NSCLC it was 30.1% (inactive) and 21.2% (inactive); in the assay on NCI-H460 lung, 6.58% (active) and 4.24% (active); in the assay on HOP-92 NSCLC, 53.8% (inactive). Also, the growth is -20% (active) and -68.2% (active) in the assay with NCI-H522 lung; 22.6% (inactive) and 13.9% (inactive) in the assay with A549/ATCC NSCLC; 35.3% (inactive) and -14.1% (active) in the assay with 786-0 renal; -19.6% (active) and -7.06% (active) in the assay on COLO 205 colon; 15% (inactive) and 19.1% (inactive) in the assay with DU-145 prostate; 9.54% (active) and -12.9% (active) in the assay with K-562 leukemia. For the same molecule, the growth in the assay with MALME-3M melanoma is 40.7% (inactive) and 47.9% (inactive); in the assay on MDA-MB-231 breast, 29.9% (inactive) and 29.1% (inactive); with RXF 393 renal, 7.41% (active); in the assay on SF-268 CNS it was 45.3% (inactive) and 43.1% (inactive); in the assay with SF-295 CNS it was -8.08% (active) and 2.52% (active); in the assay with SF-539 CNS, -5.99% (active) and -23.9% (active). Besides, the growth is 65.2% (inactive) and 30.5% (inactive) in the assay with UACC-257 melanoma; 4.76% (active) and 0.39% (active) in the assay on M14 melanoma.
